# In PubChem BioAssay (NCATS):
# Records with an inconclusive call do not appear. Values without a mark were called inactive. Calls come from the whole dose curve; as a rule, active = well fitted inhibition curve with a large enough effect; inconclusive = small, poorly fitted or top-dose-only effect; inactive = flat fitted curve, though single readings scatter.
# Target: Calcium and integrin-binding protein 1 (Homo sapiens) (UniProt Q99828)
# Experiment: Primary qHTS for Identification of Calcium Integrin Binding Protein 1 (CIB1) Competitor (AID 1508620);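 note: GST tagged CIB1 binding a fluorescein labelled alphaIIb integrin peptide tracer; top concentration of the series differs between compounds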
# Conditions: CIB1-GST / FITC-alphaIIb peptide fluorescence polarization; series mostly up to 114 µM; activity change, negative = inhibition: at the top concentration
# Procedure, shortened: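 Fluorescence polarization competition: CIB1-GST (1 uM final) preincubated with compound 15 min at room temperature, then FITC-labeled alphaIIb peptide (100 nM final) added for another 15 min. Polarization read at Ex 480/Em 540.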
# % is set by controls: 0 for no effect and ±100 for the full control effect.
# Calcium and integrin-binding protein 1 (Homo sapiens), sequence (Q99828 whole entry, looked up): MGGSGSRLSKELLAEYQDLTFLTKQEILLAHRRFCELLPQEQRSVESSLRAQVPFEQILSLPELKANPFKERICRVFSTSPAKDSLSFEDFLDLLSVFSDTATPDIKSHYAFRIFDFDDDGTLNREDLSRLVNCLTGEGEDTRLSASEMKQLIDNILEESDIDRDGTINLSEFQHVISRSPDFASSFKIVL
row,Structure (SMILES),"activity change, negative = inhibition"
1,O=C(NC[C@H]1CN(c2ccc(N3CCOCC3=O)cc2)C(=O)O1)c1ccc(Cl)s1,3.2%
2,CN(C)N(C)C(=O)[C@@]1(Cc2ccccc2)CCCN(C(=O)[C@@H](Cc2c[nH]c3ccccc23)NC(=O)C(C)(C)N)C1,5.45%
3,O=C(Nc1cccc([N+](=O)[O-])c1)c1cccc(S(=O)(=O)N2CCCCCC2)c1,-2.76%
4,CCCCc1c(-c2ccc(OC)cc2)[nH]c2nccnc12,5.09%
5,C/C=C(/C)C(=O)OC1CC(C)(C)CC2C3=CCC4C5(C)CCC(O[C@@H]6O[C@H](C(=O)O)[C@@H](O)[C@H](O)[C@H]6O[C@@H]6O[C@H](CO)[C@H](O)[C@H](O[C@@H]7OC[C@H](O)[C@H](O)[C@H]7O[C@@H]7O[C@H](CO)[C@@H](O)[C@H](O)[C@H]7O)[C@H]6O)C(C)(C)C5CCC4(C)C3(C)C(O)C(O)C12CO (stereo partly specified),-2.71% [at 12.4 µM]
6,NCC(CNc1nc(Nc2cccc(NC(=O)N3CCCC3)c2)ncc1I)C(=O)c1cccs1 (stereo unspecified),6.53%
7,CC/C=C\CC1C(=O)C=CC1(CCCCC1CCC(=O)O1)OC(C)=O (stereo unspecified),-4.57% [at 57.7 µM]
8,COC(=O)c1ccnc(-c2cc(C(=O)Nc3ccc(C4(N)CC4)cc3)ccn2)c1,-1.96%
9,O=C(Nc1ccccc1C(=O)Nc1ccc(CCO)cc1)c1ccc([N+](=O)[O-])cc1,-0.0606%
10,COc1ccc(NC(=O)C2C[C@H](C)CC[C@H]2C(C)C)cc1 (stereo partly specified),0.341%
11,CCC/C=C/C(=O)O[C@H]1CC(C)(C)CC2[C@@]13[C@H](O)C[C@]1(C)[C@@]2(CCC2[C@@]4(C)CC[C@H](O[C@@H]5O[C@H](C(=O)O)[C@@H](O)[C@H](O[C@@H]6O[C@H](CO)[C@H](O)[C@H](O)[C@H]6O[C@@H]6O[C@@H](C)[C@H](O)[C@@H](O)[C@H]6O[C@@H]6OC[C@](O)(CO)[C@H]6O)[C@H]5O[C@@H]5O[C@H](CO)[C@H](O)[C@H](O)[C@H]5O)C(C)(C)C4CC[C@]21C)O[C@H]3O (stereo partly specified),4.06% [at 12.4 µM]
